Source: PubChem BioAssay
PostGolgi ctrl – growth inhibition of yeast control strain, primary screen, counter-screen for post-Golgi transport modulator project. AID 738, 2007. inhibition, % at 10 µM. 5% of 98,000 active. efflux-deficient yeast background strain, growth absorbance A615, 16 h
hDAT+cocaine – changed hDAT dopamine uptake under cocaine IC80, either direction, primary screen, cocaine antagonist project, cell-based, LLC-PK1 hDAT, [14C]-dopamine uptake, MLSMR; B-score at 10 µM; LLC-PK1 hDAT cells, [14C]-dopamine uptake with cocaine IC80; actives deviate in either direction; 1.3% of 110,000 active; AID 449768, 2010;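 active = Z score or B-score, a plate-position-corrected score, falls beyond the plate's 99.7% confidence bounds, in either direction; inactive = both scores lie inside the 99.7% bounds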;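 note: scored against the spread of the other compound wells on the same plate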
D1 allo mod – D1 CRE-luciferase signal change, two-sided – cell-based, HEK293 D1, dopamine EC30, D1 allosteric modulator project, primary screen. 5.9% of 58,000 active. B-score at 10 µM. AID 641, 2007. dopamine EC30 potentiation; actives deviate in either direction. D(1A) dopamine receptor (Homo sapiens), P21728;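 active = luminescence count or its row- and column-corrected plate score outside the 99.7% band of the plate's sample wells, on either side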
PLAP act – PLAP enzyme activators, biochemical, luminescence, HTS; purified PLAP enzyme, luminescent substrate read-out; active compounds read high; AID 696, 2007; activation fold at 20 µM; 1.2% of 96,000 active; in the data active = activation fold above about 2
Cav3 T inh – Cav3.2 calcium influx blockers – cell-based, Fluo-4 calcium fluorescence, FDSS, MLSMR library, primary screen; Voltage-dependent T-type calcium channel subunit alpha-1H (Homo sapiens), O95180; Cav3.2-expressing cells; active compounds read low; B-score at 10 µM; 4% of 100,000 active;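 active = single-dose well whose peak fluorescence ratio is a statistical outlier from its plate by either plate-standardised score or position-corrected B-score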
PostGolgi yeast – phenotypic screen on post-Golgi transport, primary screen; post-Golgi transport phenotypic cell assay; inhibition, % at 10 µM; 0.9% of 98,000 active; AID 739, 2007;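 note: yeast cells grown in 1536-well plates; yeast grown about 18 h at 30C before absorbance read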
* hit, by the source's call; . = no result given. In the library only some 12% were active in any assay of this set; here they are far more common. Cut-off read from the data, not from the text of the source, unless noted: active = inhibition above about 30%; inactive = the rest.

SMILES	PostGolgi ctrl	hDAT+cocaine	D1 allo mod	PLAP act	Cav3 T inh	PostGolgi yeast
COc1ccc(N2CCCn3c2nc2c3c(=O)n(CCc3ccccc3)c(=O)n2C)cc1	.	-1.3	-2.8*	1.1	0.12	.
CCN(CC)c1ccc(/C=c2\sc3nnc(-c4ccccc4Cl)n3c2=O)cc1	11	0.94	.	0.6	-4.7*	-4
O=C(N/N=C\c1ccccn1)C1COc2cc3ccccc3cc2O1 (stereo not drawn)	0	0.98	.	2*	.	-4
O=C(CCc1ccccc1)Nc1ccccc1C(=O)NCc1ccco1	.	-1.5	.	.	-0.83	.
O=C(c1c[nH]c2ccc(F)cc2c1=O)N1CCCCCC1	.	-0.0018	.	.	0.97	.
Cn1cccc1-c1nc2ccccc2n1Cc1ccccc1	18	0.42	-0.25	0.9	-4.7*	-12
CC1CCCC(C)N1C(=O)CSc1nnnn1Cc1ccccc1 (stereo not drawn)	15	1	6.1*	1	0.17	4
CC1(C)CC(=O)c2cc(OCC(=O)NCCCN3CCN(c4ccc(F)cc4)CC3)ccc2O1	9	0.15	-4.2*	1.4	-0.33	4
CCc1ccc(S(=O)(=O)c2n[nH]n3c2nc(=O)c2ccccc23)cc1	50*	0.4	-0.014	.	-0.33	1
COC(=O)c1sccc1NC(=O)CSc1ccccc1NS(=O)(=O)c1ccc(F)cc1	11	0.77	.	1.3	-5.6*	7
COC(=O)CN1C(c2ccccc2)=Nc2ccc(Cl)cc2C1c1ccccc1 (stereo not drawn)	30*	2.2	.	1.5	-6.7*	8
Cc1ccc(S(=O)(=O)N(CC(=O)O)Cc2ccccc2F)cc1	2	-1.2	-0.87	1.1	0.029	-7
Cc1c(/C=N/NC(=O)c2cc(=O)[nH]c(=O)[nH]2)c2ccccn2c1C(=O)c1ccccc1	-7	-0.28	.	2.2*	-0.72	-9
COc1ccc(-c2noc(CCC(=O)N(C)c3cccc(C)c3)n2)cc1	11	0.76	-0.065	1.5	-5.8*	-10
CC1CCN(C(=O)C2CCN(S(=O)(=O)c3cccc4nonc34)CC2)CC1	31*	0.96	.	1.2	0.7	8
O=C(COc1ccc([N+](=O)[O-])cc1)Nc1ccc(C(=O)NCc2cccnc2)cc1	9	-0.19	.	0.8	-0.31	-5
Cc1cc(C)nc(SCc2nnc(SCC(=O)Nc3nccs3)n2Cc2ccco2)n1	7	2.2	0.75	1.5	-0.38	2
CCC1CCCCN1c1nc(-c2cccc(OC)c2O)nc2ccccc12 (stereo not drawn)	41*	0.35	.	1.7	-1	-3
C(=N\c1nccs1)/c1cccnc1	.	0.15	0.7	.	1.7	.
O=c1nc2c(-c3ccccc3F)n[nH]n2c2ccccc12	25	0.79	-0.94	0.9	0.015	-4
N#Cc1c(SCC(N)=O)nc(-c2ccccc2)c2c1CCCC2	17	-0.38	2.5	0.9	-0.014	-21
Cc1ccc(C(=O)Nc2nc3c(s2)CCCC3)o1	7	-0.13	-4.7*	1	-0.43	21
COc1ccc2[nH]c(=O)c(CN(CCc3ccccc3)Cc3nnnn3CC3CCCO3)cc2c1 (stereo not drawn)	8	1.2	0.36	1.6	-1.8	-1
CC(C)OCCCn1c(=N)c(C(N)=S)cc2c(=O)n3ccccc3nc21	-1	-0.013	.	1.4	0.024	24
Cc1cc(C)cc(OCc2nnc(SCC(=O)N3CCN(c4ccccc4)CC3)o2)c1	16	-0.97	0.12	1	.	-4
SMILES	PostGolgi ctrl	hDAT+cocaine	D1 allo mod	PLAP act	Cav3 T inh	PostGolgi yeast
Cc1ccc(C(=O)O/N=C(/c2nonc2N)N(C)C)cc1	3	-0.05	.	1.2	1.3	2
Cc1ccc(N/C(SCc2ccccc2C)=C(/C#N)C(=O)NCc2ccco2)cc1C	0	1.2	.	1.1	-5.3*	-6
Cc1csc(=Nc2ccc(S(=O)(=O)N3CCOCC3)cc2)n1Cc1ccco1	44*	-0.15	-1.4	1.6	-2.9	-1
O=C1CCCc2ccccc2N1Cc1ccccc1Cl	34*	-0.41	.	1	.	9
COc1ccc(OCC(=O)N2CCN(c3cccc(C(F)(F)F)c3)CC2)cc1	13	0.43	-1.2	1.5	-6.9*	4
Cc1cccc(NC(=O)c2cc(=O)c3ccccc3o2)n1	8	-0.12	.	1.1	0.8	-1
Cc1nonc1OCC(C)(COc1nonc1C)NC(=O)c1ccccc1	.	0.042	.	.	-0.48	.
CC1(C)CC(NC(=O)c2coc(=O)c(Br)c2)CC(C)(C)N1	20	-0.95	-0.15	1	1.2	-5
O=C1N=C(N2CCOCC2)S/C1=C/c1cccs1	13	-0.036	.	1	-0.68	9
CC(C)(C)c1ccc(S(=O)(=O)N2CCC(c3nc4ccc(Cl)cc4[nH]3)CC2)cc1	.	0.91	.	.	-4.6*	.
CC1=C(C(=O)OC2CCCCCCC2)C(c2ccc(O)cc2)NC(=O)N1 (stereo not drawn)	.	0.53	0.01	1.3	-1.4	.
COc1ccc(C2CC(=O)C(C=NCCN3CCOCC3)=C(O)C2)cc1 (stereo not drawn)	0	0.7	-0.21	1.1	-0.52	1
C=CCn1c(SCC(=O)c2ccc(OC)cc2)nnc1C(C)NC(=O)c1cccs1 (stereo not drawn)	15	0.62	0.78	1.5	0.087	-9
Cc1ccc(N)c(C(O)(C(F)(F)F)C(F)(F)F)c1	1	-1.1	0.69	1	-0.33	-5
COc1ccccc1/C=C/C(=O)NCC(=O)N/N=C/c1cc(Br)ccc1OC	1	0.22	.	1.7	-9.3*	-5
CC(C)NC(=O)CSc1nnc(-c2ccncc2)n1-c1ccccc1	14	-0.16	.	0.8	0.033	1
C=CCn1c(SCc2c(C)noc2C)nnc1C1COc2ccccc2O1 (stereo not drawn)	19	0.59	0.64	0.8	-4.9*	-1
NS(=O)(=O)c1ccc(CCNC2CC(=O)N(Cc3ccccc3)C2=O)cc1 (stereo not drawn)	32*	0.31	-0.026	1	0.022	-3
CN=C(Nc1ccccc1)SC1CC(=O)N(c2ccc(C(=O)OC)cc2)C1=O (stereo not drawn)	37*	-0.32	.	1.2	-1.3	5
COc1ccccc1CNC(=O)c1cnc2sccn2c1=O	.	-0.23	0.42	1	.	.
COc1cccc(CN(C(=O)Cc2c[nH]c3ccccc23)C(C(=O)NC2CCCCC2)c2cccs2)c1 (stereo not drawn)	16	0.058	.	1.6	-6.6*	6
Cc1ccccc1N(CC(=O)NCCSC1CCCCC1)S(=O)(=O)c1ccccc1	49*	0.048	.	1	-6*	1
